Only some compounds are listed: those with a hit (about 4.7% of all), similar ones and a draw of the others.
EBV LMP1 NFkB – inhibitors of Epstein-Barr LMP1-induced NF-kappaB reporter. LMP1-induced NF-kappaB luciferase reporter cells, luminescence. inhibition, % at 12.5 µM. 350,000 compounds, 0.69% hits; in the data active means inhibition above about 41%;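 further: 0% = neutral control wells and 100% = reference inhibitor control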
HSF-1 act – increases HSF-1 driven luciferase reporter signal | 300,000 compounds, 1.7% hits | activation, % at 9 µM | AID 504408 | NIH3T3-HGL HSF-1 luciferase reporter, MG132, 8 h; 100% = twice DMSO control signal;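 active means mean replicate activation of at least 50% with a set share of replicates each reaching 50%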;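 further: 0% = median of the neutral control wells and 100% = twice that signal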
HSP90 inh – blocks HSP90-mediated luciferase refolding in reticulocyte lysate. 290,000 compounds, 0.91% hits. inhibition, % at 5.6 µM. Rabbit reticulocyte lysate, luciferase refolding luminescence, 3 h;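 active means inhibition above the screen-wide mean plus 3 SD, computed separately per campaign, cut at about 16% in these data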;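 further: 0% = DMSO wells and 100% = 60 µM geldanamycin wells; inhibitors lower the luminescence because luciferase stays unfolded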
TWEAK Fn14 block – TWEAK-Fn14 signaling inhibition | TWEAK-stimulated Fn14 reporter cells, luciferase luminescence, 8 h | inhibition, % at 10 µM | 360,000 compounds, 2% hits | AID 1159606; in the data active means inhibition above about 50%
TROY signal inh – TROY signaling inhibition. Q293 LMP1-TROYcd NF-kB luciferase reporter, 4 h. 360,000 compounds, 0.98% hits. AID 1347056. inhibition, % at 10 µM;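 active means compounds whose plate-normalised and pattern-corrected inhibition of the luciferase reporter signal at the single screening dose is 50% or more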
HSF1 inh – HSF1 inhibition. NIH3T3-HGL HSE-luciferase, MG132-induced, luminescence 8 h; hits give low values. activity change, negative = inhibition, % at 7.5 µM (by protocol). 300,000 compounds, 0.77% hits. AID 2098;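 active means more than half of replicate wells show activity change below -50%, luminescence cut by over half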;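 further: luciferase reports HSF-1 transcriptional activity via heat shock element; 0% = median of DMSO wells and -100% = zero luminescence signal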
* hit, by the source's call; . = no result given.

SMILES	EBV LMP1 NFkB	HSF-1 act	HSP90 inh	TWEAK Fn14 block	TROY signal inh	HSF1 inh
COc1ccc(NC(=O)c2cc(C3CCCCN3S(=O)(=O)Cc3ccccc3)on2)c(C)c1 (stereo not given)	.	.	.	-11	-52	.
CCNS(=O)(=O)c1ccc(CCC(=O)Nc2ccc3c(c2)OCO3)cc1	-10	-29	-1	4	7	-16
c1ccc2c(Nc3nc(N4CCOCC4)c4ccccc4n3)cccc2c1	-2	20	3	52*	19	-11
CCCOc1ccc(F)cc1-c1cc(C(=O)Nc2ccc(C)c(NS(C)(=O)=O)c2)[nH]n1	.	.	.	59*	41	.
N#CCCn1[nH]c(-c2ccccc2)cc1=O	-3	22	31*	-5	7	20
Cc1nc(SCc2nc3cc(Cl)c(F)cc3[nH]2)c2oc3ccccc3c2n1	19	.	.	53*	6	.
COc1cc(C=C(c2nc3ccccc3s2)c2nc3ccccc3s2)ccc1O	0	17	-5	-14	-18	14
O=C(NCc1ccccc1C(F)(F)F)C1CC(c2ccc(C(F)(F)F)cc2)=NO1 (stereo not given)	-1	-72	.	-13	1	-65*
CCN(CCNC(=O)c1cccc(N2CCCC2=O)c1)c1ccccc1	-6	-10	1	52*	70*	18
NC(c1csc(NC(=O)Nc2cccc(Cl)c2)n1)c1ccccc1Cl (stereo not given)	.	.	.	63*	42	.
CCCCN(C)c1c(C)nc2ccc(C(=O)N(C)Cc3ccco3)cn12	.	.	.	-8	3	.
CCOC(=O)C1=C(C)NC(=S)NC1c1ccsc1 (stereo not given)	6	-74	-5	7	16	-67*
COc1ccc(CN(C)C(=O)C(CCSC)NS(=O)(=O)c2ccc3c(c2)OCCO3)c(OC)c1OC (stereo not given)	7	.	.	-7	-12	.
Cc1ccccc1CN1CCN(Cc2cc3ccccc3o2)CC1CCO (stereo not given)	-25	-9	-1	11	17	-1
Cc1ccc(NC(=O)Nc2ccc([N+](=O)[O-])cc2)nc1	-27	11	-2	24	-43	5
O=C(CN1C(=O)C2C3C=CC(C3)C2C1=O)Nc1nc2ccccc2[nH]1 (stereo not given)	1	-1	4	73*	.	-4
COc1ccc(Oc2ccc(/C=C/C(=O)c3cccc(OC)c3)cc2[N+](=O)[O-])cc1	-2	18	0	60*	-1	-3
C[C@@H]1CN([C@@H](C)CO)C(=O)c2cccc(NC(=O)Nc3ccccc3)c2O[C@H]1CN(C)C(=O)Nc1cccc2ccccc12	0	.	.	34	36	.
CCCN(CC(=O)Nc1ccc(Cl)cc1Cl)C(=O)/C=C/c1ccco1	-32	64*	-2	2	-77	50
CC1(C)CC(=O)C2=C(C1)NC1=C(C(=O)c3ccccc31)C2c1cc([N+](=O)[O-])ccc1O (stereo not given)	-7	17	3	28	26	14
COc1ccc(-c2cc(N)n(S(=O)(=O)c3c(F)c(F)c(F)c(F)c3F)n2)cc1OC	16	-15	-2	51*	9	-5
CCOC(=O)C1=C(C)NC(=O)NC1c1cn(-c2ccccc2)nc1-c1cccs1 (stereo not given)	2	30	0	-17	-12	18
COc1cc2c(cc1OC)C(c1ccccc1[N+](=O)[O-])=NCC2	.	.	.	6	25	.
CC(C)c1nc(Cl)c(C#N)c2c1CCCC2	6	-33	-4	52*	1	-30
CC(C)N1CCN(c2ccncc2S(=O)(=O)N2CCCCC2)CC1	2	.	.	1	-13	.
CCCCCCCCN1C(=O)[C@H](CC(=O)NCc2ccc(C)o2)C[C@@]2(C(=O)OC)CCCCC=C12	.	.	.	1	-3	.
Cc1cccc(C)c1N(CC(=O)Nc1cc(Cl)ccc1Oc1ccccc1)S(C)(=O)=O	0	-8	3	10	52*	3
CCN(CC(=O)O)S(=O)(=O)c1cc(Cl)ccc1Cl	-7	-1	3	5	7	0
CC1(C(=O)NS(=O)(=O)c2ccccc2Cl)CCN1C(=O)CC1CC1 (stereo not given)	.	.	.	0	-3	.
C[C@@H]1CCCCO[C@@H](CN(C)CC2CC2)[C@@H](C)CN([C@H](C)CO)C(=O)c2cc(N(C)C)ccc2O1	2	.	.	3	-16	.

Source: PubChem BioAssay
